In PubChem BioAssay (NCATS):
Records with an inconclusive call do not appear. Active and inactive are the calls of the source. Calls come from the whole dose curve; as a rule, active = well fitted curve in the direction sought with a large enough effect; inconclusive = small, poorly fitted or top-dose-only effect, or another doubt; inactive = no such curve, though single readings can be large; an effect the other way counts as inactive or inconclusive.

Experiments:
NIH3T3 = assay: qHTS assay to identify novel small-molecules to repurpose for Merkel cell carcinoma treatment (AID 1296009); conditions: MCC and control cell lines, CellTiter-Glo viability, 72 h; at 44.8 µM (top of the series) unless noted; note: nearly all actives have a fitted effect of over 60% in size
Summary of the method: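 Luminescence from CellTiter-Glo, read 10 min after addition at room temperature, reported viability following a 72 hr, 37 degree celsius treatment with NPC or MIPE compounds in titration; values normalized to plate controls.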

C33A = assay: Primary qHTS to identify gynecologic anti-cancer compounds using libraries of approved drugs and bioactive compounds (AID 1345084); conditions: Gynecologic cancer cell panel viability, ATPlite luminescence, 48 h; series mostly up to 57.5 µM; note: % is set by controls: 0 for no effect and ±100 for the full control effect; nearly all actives have a fitted effect of over 55% in size
Summary of the method: (§1)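 Five-concentration response, 48 h; readout is ATP-driven luciferase luminescence.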

CAOV3 = assay: as above; conditions: Gynecologic cancer cell panel viability, ATPlite luminescence, 48 h; series mostly up to 57.5 µM
Summary of the method: as §1

CASKI = assay: as above; conditions: Gynecologic cancer cell panel viability, ATPlite luminescence, 48 h; series mostly up to 57.5 µM
Summary of the method: as §1

Es-2 = assay: as above; conditions: Gynecologic cancer cell panel viability, ATPlite luminescence, 48 h; series mostly up to 57.5 µM
Summary of the method: as §1

HeLa = assay: as above; conditions: Gynecologic cancer cell panel viability, ATPlite luminescence, 48 h; series mostly up to 57.5 µM
Summary of the method: as §1

Hek293T = assay: as above; conditions: Gynecologic cancer cell panel viability, ATPlite luminescence, 48 h, control line for the selectivity index; series mostly up to 57.5 µM
Summary of the method: as §1

JEG-3 = assay: as above; conditions: Gynecologic cancer cell panel viability, ATPlite luminescence, 48 h; series mostly up to 57.5 µM
Summary of the method: as §1

OV90 = assay: as above; conditions: Gynecologic cancer cell panel viability, ATPlite luminescence, 48 h; series mostly up to 57.5 µM
Summary of the method: as §1

PA-1 = assay: as above; conditions: Gynecologic cancer cell panel viability, ATPlite luminescence, 48 h; series mostly up to 57.5 µM
Summary of the method: as §1

SKOV3 = assay: as above; conditions: Gynecologic cancer cell panel viability, ATPlite luminescence, 48 h; series mostly up to 57.5 µM
Summary of the method: as §1

Tov-21-G = assay: as above; conditions: Gynecologic cancer cell panel viability, ATPlite luminescence, 48 h; series mostly up to 57.5 µM
Summary of the method: as §1

Tov112D = assay: as above; conditions: Gynecologic cancer cell panel viability, ATPlite luminescence, 48 h; series mostly up to 57.5 µM
Summary of the method: as §1

C=C1CCC2C(C)(C(=O)OC)CCCC2(C)C1CCC1=CCOC1=O (stereo unspecified)
inactive: outcome (NIH3T3) | Potency (C33A) | Potency (CAOV3) | outcome (CASKI) | Potency (Es-2) | Potency (HeLa) | Potency (Hek293T) | Potency (JEG-3) | Potency (OV90) | Potency (PA-1) | Potency (SKOV3) | Potency (Tov-21-G) | Potency (Tov112D)

C[C@@H]1O[C@@H](O[C@@H]2[C@@H](O)[C@H](O[C@H]3[C@H](O[C@H]4CC[C@@]5(C)C(CC[C@]6(C)C5CC=C5[C@@H]7CC(C)(C)CC[C@]7(C(=O)O[C@@H]7O[C@H](CO)[C@@H](O)[C@H](O)[C@H]7O)CC[C@]56C)C4(C)C)O[C@H](C(=O)O)[C@@H](O)[C@@H]3O)OC[C@H]2O)[C@H](O)[C@H](O)[C@H]1O (stereo partly specified)
inactive: outcome (NIH3T3) inactive [at 9.27 µM] | activity change, negative = cytotoxicity (C33A) -13.9% [at 11.6 µM] | activity change, negative = cytotoxicity (CAOV3) -6.12% [at 11.6 µM] | activity change, negative = cytotoxicity (CASKI) -1.32% [at 11.6 µM] | activity change, negative = cytotoxicity (Es-2) -9.99% [at 11.6 µM] | activity change, negative = cytotoxicity (HeLa) -3.66% [at 11.6 µM] | activity change, negative = cytotoxicity (Hek293T) -0.983% [at 11.6 µM] | activity change, negative = cytotoxicity (JEG-3) -0.837% [at 11.6 µM] | activity change, negative = cytotoxicity (OV90) 0.961% [at 11.6 µM] | activity change, negative = cytotoxicity (PA-1) 4.95% [at 11.6 µM] | activity change, negative = cytotoxicity (SKOV3) 20.4% [at 11.6 µM] | activity change, negative = cytotoxicity (Tov-21-G) 1.4% [at 11.6 µM] | activity change, negative = cytotoxicity (Tov112D) 6.86% [at 11.6 µM]

CCC/C=C/C=C/C1CC(O)C(O)C(=O)C1CO (stereo unspecified)
inactive: outcome (NIH3T3) | Potency (C33A) | Potency (CAOV3) | outcome (CASKI) | Potency (Es-2) | Potency (HeLa) | Potency (Hek293T) | Potency (JEG-3) | Potency (OV90) | Potency (PA-1) | Potency (SKOV3) | Potency (Tov-21-G) | Potency (Tov112D)

CC1(C)CC[C@]2(C(=O)O[C@@H]3O[C@H](CO)[C@@H](O)[C@H](O)[C@H]3O)CC[C@]3(C)C(=CCC4[C@@]5(C)CC[C@H](O[C@H]6O[C@H](CO)[C@@H](O)[C@H](O[C@@H]7O[C@H](CO)[C@@H](O)[C@H](O)[C@H]7O)[C@H]6O)C(C)(C)C5CC[C@]43C)[C@@H]2C1 (stereo partly specified)
inactive: outcome (NIH3T3) inactive [at 9.27 µM] | activity change, negative = cytotoxicity (C33A) 0.319% [at 11.6 µM] | activity change, negative = cytotoxicity (CAOV3) 1.94% [at 11.6 µM] | activity change, negative = cytotoxicity (CASKI) -7.8% [at 11.6 µM] | activity change, negative = cytotoxicity (Es-2) -1.42% [at 11.6 µM] | activity change, negative = cytotoxicity (HeLa) 11.5% [at 11.6 µM] | activity change, negative = cytotoxicity (Hek293T) 5.32% [at 11.6 µM] | activity change, negative = cytotoxicity (JEG-3) -9.09% [at 11.6 µM] | activity change, negative = cytotoxicity (OV90) -0.2% [at 11.6 µM] | activity change, negative = cytotoxicity (PA-1) 3.09% [at 11.6 µM] | activity change, negative = cytotoxicity (SKOV3) -4.14% [at 11.6 µM] | activity change, negative = cytotoxicity (Tov-21-G) -3.87% [at 11.6 µM] | activity change, negative = cytotoxicity (Tov112D) -5.45% [at 11.6 µM]

CC(=C\C(C)O)/C=C(\C)C(=O)CC1CC(CC(N)=O)CC(=O)O1 (stereo unspecified)
inactive: outcome (NIH3T3) | Potency (C33A) | Potency (CAOV3) | outcome (CASKI) | Potency (Es-2) | Potency (HeLa) | Potency (Hek293T) | Potency (JEG-3) | Potency (OV90) | Potency (PA-1) | Potency (SKOV3) | Potency (Tov-21-G) | Potency (Tov112D)

CC(O)C(O)/C=C/C=C/C(=O)O[C@@H]1C=C(C(=O)O)[C@](O)(CO)[C@@]2(C)CCCC(C)(C)[C@H]12 (stereo partly specified)
inactive: outcome (NIH3T3) inactive [at 17.4 µM] | Potency (C33A) | Potency (CAOV3) | outcome (CASKI) | Potency (Es-2) | Potency (HeLa) | Potency (Hek293T) | Potency (JEG-3) | Potency (OV90) | Potency (PA-1) | Potency (SKOV3) | Potency (Tov-21-G) | Potency (Tov112D)

CC1=C2CC(=O)C(C)CC/C=C(\C)CC2(O)OC1=O (stereo unspecified)
inactive: outcome (NIH3T3) | Potency (C33A) | Potency (CAOV3) | outcome (CASKI) | Potency (Es-2) | Potency (HeLa) | Potency (Hek293T) | Potency (JEG-3) | Potency (OV90) | Potency (PA-1) | Potency (SKOV3) | Potency (Tov-21-G) | Potency (Tov112D)

CC1(C)CC[C@]2(C(=O)O)CC[C@]3(C)C(=CCC4[C@@]5(C)C[C@H](O)[C@H](O[C@@H]6O[C@H](CO)[C@@H](O)[C@H](O)[C@H]6O)[C@@](C)(CO)C5[C@H](O)C[C@]43C)[C@@H]2C1 (stereo partly specified)
inactive: outcome (NIH3T3) inactive [at 17.4 µM] | Potency (C33A) | Potency (CAOV3) | outcome (CASKI) | Potency (Es-2) | Potency (HeLa) | Potency (Hek293T) | Potency (JEG-3) | Potency (OV90) | Potency (PA-1) | Potency (SKOV3) | Potency (Tov-21-G) | Potency (Tov112D)

CCCCCOC(=O)Nc1nc(=O)n(C2O[C@H](C)[C@@H](O)[C@H]2O)cc1F (stereo partly specified)
inactive: outcome (NIH3T3) | Potency (C33A) | Potency (CAOV3) | outcome (CASKI) | Potency (Es-2) | Potency (HeLa) | Potency (Hek293T) | Potency (JEG-3) | Potency (OV90) | Potency (PA-1) | Potency (SKOV3) | Potency (Tov-21-G) | Potency (Tov112D)

CC1=CC(=O)C(=C(C)C)CC2C(C)(O)CCC12O (stereo unspecified)
inactive: outcome (NIH3T3) | Potency (C33A) | Potency (CAOV3) | outcome (CASKI) | Potency (Es-2) | Potency (HeLa) | Potency (Hek293T) | Potency (JEG-3) | Potency (OV90) | Potency (PA-1) | Potency (SKOV3) | Potency (Tov-21-G) | Potency (Tov112D)

C/C=C/C=C/C(O)=C1/C(=O)[C@]2(C)C3/C(=C(O)/C=C/C=C/C)C(=O)C4(C)C1[C@]1(C)O[C@@]4(O)[C@@]3(C)O[C@@]12O
inactive: outcome (NIH3T3) inactive [at 17.4 µM] | Potency (C33A) | Potency (CAOV3) | outcome (CASKI) | Potency (Es-2) | Potency (HeLa) | Potency (Hek293T) | Potency (JEG-3) | Potency (OV90) | Potency (PA-1) | Potency (SKOV3) | Potency (Tov-21-G) | Potency (Tov112D)

C/C=C/C=C/C(O)=C1/C(=O)[C@]2(C)C(=O)[C@@](C)(O)[C@H]1[C@H]([C@@]1(C)OC(=O)C(C)=C1O)[C@H]2C(=O)CC/C=C/C
inactive: outcome (NIH3T3) inactive [at 17.4 µM] | Potency (C33A) | Potency (CAOV3) | outcome (CASKI) | Potency (Es-2) | Potency (HeLa) | Potency (Hek293T) | Potency (JEG-3) | Potency (OV90) | Potency (PA-1) | Potency (SKOV3) | Potency (Tov-21-G) | Potency (Tov112D)
